AMA1 RON2 block: qHTS for Inhibitors of AMA1-RON; Towards Development of Antimalarial Drug Lead: Primary Screen; AlphaScreen AMA1-biotinylated RON2 peptide binding; Potency, µM (highest dose often 58.2 µM), for inactives: top-dose activity change, negative = inhibition, most hits filed as inhibitors; 360,000 tested, 0.2% active; AID 720542, 2013;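 also: 0% = vehicle wells and -100% = peptide control; nearly all actives have a fitted effect of over 45% in size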
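AMA1 (3D7) with his tag at 25 nM final met compounds first, then biotinylated RON2 peptide at 25 nM; detection used donor plus acceptor beads, 10 µg/mL apiece, read by AlphaScreen after 30 min at room temperature.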
NS1 function inh: qHTS Assay for Inhibitors of Influenza NS1 Protein Function; AID 2326, 2010; 270,000 tested, 0.4% active; Potency, µM (top dose mostly 46.1 µM), inactives show at the top dose activity, positive = more growth; calls by dose curve; also: actives are rising curves; nearly all actives have a fitted effect of over 50% in size
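A cell-based growth assay was used: compounds that relieve NS1-induced slow growth of budding yeast raise OD600. Assay medium was yeast nitrogen base with ammonium sulphate and -URA supplement, pH 6.0, with 2% galactose.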
Pf growth 96h: Primary qHTS for delayed death inhibitors of the malarial parasite plastid, 96 hour incubation. P. falciparum luciferase reporter growth, 96 h. Potency, µM (series often up to 28.7 µM), without a hit: top-dose activity change, negative = inhibition, hits mostly inhibitors. 320,000 tested, 6.9% active; also: % is scaled to controls: 0 for no effect and ±100 for the full control effect
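Delayed-death screen, second-generation endpoint: infected erythrocytes, 2% hematocrit, 0.05% parasitemia final; 96 hours at 37 C, 5% CO2; luciferase detection reagent; luminescence decrease equals reduced growth.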
Pf growth 48h: Primary qHTS for delayed death inhibitors of the malarial parasite plastid, 48 hour incubation | P. falciparum luciferase growth in erythrocytes, 48 h | Potency, µM (doses to about 28.7 µM), inactives show at the top dose activity change, negative = inhibition, usual class: inhibitors | 310,000 tested, 5.9% active | AID 504832, 2011; also: % is scaled to controls: 0 for no effect and ±100 for the full control effect
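Read-out is firefly luciferase luminescence from an integrated reporter in P. falciparum, so falling signal marks reduced parasite growth. Infected erythrocytes were at 2% hematocrit and 0.1% parasitemia (final) in Albumax-supplemented RPMI 1640.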
Sm TGR inh: qHTS Assay for the Inhibitors of Schistosoma Mansoni Peroxiredoxins; Schistosoma mansoni thioredoxin glutathione reductase (TGR), Q962Y6; purified TGR, DTNB reduction, TNB absorbance 405 nm; Potency, µM (top dose mostly 114 µM), for the others: at the highest dose activity change, negative = inhibition, hits mostly inhibitors; 360,000 tested, 3% active; AID 485364, 2010; also: % is scaled to controls: 0 for no effect and ±100 for the full control effect; nearly all actives have a fitted effect of over 60% in size
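Kinetic colorimetric format: TGR-catalysed, NADPH-driven DTNB reduction monitored via TNB absorbance. Enzyme dispensed at 20 nM; compound exposure 15 min at room temperature before reaction start.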
Numbers without * were called inactive; ? = inconclusive; nt = no result given; [ ] = dose if it differs, or a comment. This is a sample that favours compounds with a hit; in the whole collection about 11% have one here. Unless noted, calls follow the shape of the dose curve; as a rule, active = well fitted curve in the direction sought with a large enough effect; inconclusive = small, poorly fitted or top-dose-only effect, or another doubt; inactive = no such curve, though single readings can be large; an effect the other way counts as inactive or inconclusive. Potency is read from the fitted curve at half-maximal effect.

SMILES	AMA1 RON2 block	NS1 function inh	Pf growth 96h	Pf growth 48h	Sm TGR inh
CN1NC(c2ccccc2)NN(C)C1=O	22%	nt	nt	nt	nt
COc1ccc(OC)c(NC(=O)c2ccccc2NC(=O)c2ccco2)c1	-17%	-10%	-6%	3.3µM*	-1%
Cc1cccc(Nc2nc(C)cc(C)n2)c1	0%	9%	?	?	3%
Cc1ccc(NS(=O)(=O)c2cc(NC(=O)c3cc4c(s3)CCCC4)ccc2C)c(C)c1	3%	8%	10µM*	?	9%
N#CC1=C2SCN(C3CCCCC3)CN2C(=O)CC1c1ccc(F)cc1 (stereo unspecified)	nt	nt	nt	nt	3.5µM*
COc1ccc(N2CC(C(=O)N[C@@H](CC(C)C)C(=O)NC3CCCCC3)CC2=O)cc1 (stereo partly specified)	5%	5%	15µM*	?	-7%
C[C@H](CO)N1C[C@H](C)[C@@H](CN(C)Cc2ccccc2F)Oc2ncc(Br)cc2C1=O	5%	nt	nt	nt	nt
COc1ccc([C@H]2CC(=O)C[C@@H](CCn3cc(C)nn3)O2)cc1	5%	nt	nt	nt	nt
CC(=O)Nc1ccc(S(=O)(=O)n2nc(C)cc2C)cc1	4%	-4%	0.93µM*	-3%	4%
CCOc1ccc(NC(=O)CSc2nc3ccccc3nc2N2CCOCC2)cc1	11%	10%	12µM*	?	-28%
O=C(OCC(=O)c1c[nH]c2ccccc12)c1cncc(Br)c1	3%	nt	nt	nt	nt
CCN(CC)S(=O)(=O)c1ccc(N2CCOCC2)c(NC(=O)C(C)(C)C)c1	1%	-66%	?	75%	0%
Cc1cc(C(=O)OC(C(=O)Nc2cccc(C(F)(F)F)c2)c2ccccc2)c(C)o1 (stereo unspecified)	-4%[2.32 µM]	5%	5.2µM*	9.3µM*	-16%
Cc1c(C(=O)NC2CCCCC2C)oc2ccccc12 (stereo unspecified)	-6%	-58%	-28%	5%	0.56µM*
CCn1c(NCc2cc(Cl)ccc2O)nc2ccccc21	9%	?	5.2µM*	7.4µM*	-4%
COc1cc2cc(CN(CCCN3CCOCC3)C(=O)Nc3ccccc3F)c(=O)[nH]c2cc1OC	-1%	-1%	28%	-6%	1%
CN(Cc1ccccc1)c1nc2c(c(=O)[nH]c(=O)n2C)n1C	2%	-7%	1%	0%	-7%
Cc1oc(-c2ccccc2F)nc1CS(=O)(=O)CC(=O)NCc1ccco1	-3%	5%	8%	4%	22µM*
O=C(Nc1ccc(F)cc1)N1CCC(c2nc3c(nnn3Cc3cccc(Cl)c3)c(=O)[nH]2)CC1	-7%	16%	319%	?	0%
CCc1ccc(-n2nc(C)c3c(C(=O)Nc4cc(C)ccc4C)cc(C)nc32)cc1	nt	nt	nt	nt	0%
COc1ccc(-n2cc([N+](=O)[O-])c(=O)c3ccc(Cl)cc32)cc1	-5%	nt	nt	nt	nt
COc1ccc(C)cc1N(CC(=O)NCCSCc1cccc(Cl)c1)S(C)(=O)=O	-17%	-9%	12µM*	0%	3%
COc1cc(-c2nc3c4ccccc4nc(=S)n3[nH]2)cc(OC)c1OC	97%	4%	-5%	?	3%
Oc1ccc(NCc2ccc(OCc3ccccc3Cl)cc2)cc1	nt	nt	nt	nt	35µM*
C=CCOC(=O)c1ccc(N2CCN(c3ccccc3)CC2)nc1	0%	-1%	-15%	2%	4%
SMILES	AMA1 RON2 block	NS1 function inh	Pf growth 96h	Pf growth 48h	Sm TGR inh
O=c1[nH]c(Nc2ccccc2)cc2cc(Br)ccc12	20%	nt	nt	nt	nt
COc1cccc(C(=O)Nc2nc3ccccc3s2)c1	-4%	-15%	15µM*	323%	-20%
C=CCNC(=O)c1cn(CC)c2cc(N3CCN(C(=O)c4ccco4)CC3)c(F)cc2c1=O	4%	-12%	?	7.4µM*	?
O=[N+]([O-])c1ccccc1/C=N/NC1=NCCN1	15%	nt	nt	nt	nt
Cc1cc(C)cc(NC(=O)C2CCCN(S(=O)(=O)c3cccc4nsnc34)C2)c1 (stereo unspecified)	nt	nt	nt	nt	16%
O=C(c1ccc(Br)o1)N1CCC(Cc2ccccc2)CC1	?	-67%	-17%	13µM*	4%
CCOc1ccc(CNc2ccc(N3CCCC3)cc2)cc1	?	-10%	-28%	1.9µM*	?
Cc1c(NC(=O)c2cc(-c3ccccc3)on2)c(=O)n(-c2ccccc2)n1C	-11%	-5%	-17%	4%	-7%
CCN(c1ccccc1)S(=O)(=O)c1nnc(NC(=O)C(C)(C)C)s1	-6%	1%	?	?	-1%
CC(C)C[C@H]1CN=C(N(C)C)N1CC1CCCCCC1	15%	nt	?	4.1µM*	-11%
CN(CCCC1CCCC1)C(=O)CC1C(=O)NCCN1Cc1cccc(F)c1F (stereo unspecified)	19%	0%	?	?	28µM*
Cc1ccc(OCCn2cc(/C=C(\C#N)C(=O)NCC3CCCO3)c3ccccc32)cc1 (stereo unspecified)	-17%	?	92%	10µM*	7%
O=C1COc2cc(O)ccc21	-5%	nt	nt	nt	nt
CC1=C(C(=O)Nc2ccccc2)C(c2ccc[nH]2)n2ncnc2N1 (stereo unspecified)	nt	nt	6%	9%	28µM*
CC(=O)c1cccc(NC(=O)NCc2ccc3c(c2)OCO3)c1	-5%	-10%	3.7µM*	1%	-8%
Cc1ccc(/C=C/c2nc3ccccc3[nH]2)cc1	nt	nt	nt	nt	-6%
CCCC(=O)c1cc2c(cc1NC(=O)c1ccccc1F)OCCO2	-1%	nt	12µM*	?	-6%
N=c1c2c(n(Cc3ccc(Cl)cc3Cl)c3c1CCC3)CCCC2	36%	-4%	nt	0.19µM*	4%
Cc1ccc(NC(=O)C(=O)NCCCN2CCOCC2)cc1C	nt	nt	nt	nt	1%
COc1ccc(N2CCN(c3c(S(=O)(=O)c4ccccc4)cnc4ccc(OC)cc34)CC2)cc1	-14%[11.6 µM]	?	4.1µM*	8.3µM*	-24%
CCOC(=O)c1c(C)[nH]c(C)c1S(=O)(=O)Nc1ccc(CN2CCCCC2)cc1	-8%	-12%	5.9µM*	?	0%
COc1cc(NCC[C@@H]2CCCCN2)c2ncccc2c1	nt	2%	nt	nt	nt

Screening data as filed in PubChem BioAssay.
